The values below come from PMC7862700, “An all-to-all approach to the identification of sequence-specific readers for epigenetic DNA modifications on cytosine”.

What all share (assay): DAPPL (digital affinity profiling via proximity ligation, sequencing); 10 mM Tris-HCl pH 7.5, 50 mM NaCl, 1 mM DTT, 4% glycerol, room temperature, 30 min; GST-TFs on glutathione beads, 16-mer random dsDNA library, 0.1% formaldehyde crosslink after washing; high values mean tight binding
In one experiment the target is T1, FLI1 (Homo sapiens, UniProt Q01543 1-452).
T1 sequence: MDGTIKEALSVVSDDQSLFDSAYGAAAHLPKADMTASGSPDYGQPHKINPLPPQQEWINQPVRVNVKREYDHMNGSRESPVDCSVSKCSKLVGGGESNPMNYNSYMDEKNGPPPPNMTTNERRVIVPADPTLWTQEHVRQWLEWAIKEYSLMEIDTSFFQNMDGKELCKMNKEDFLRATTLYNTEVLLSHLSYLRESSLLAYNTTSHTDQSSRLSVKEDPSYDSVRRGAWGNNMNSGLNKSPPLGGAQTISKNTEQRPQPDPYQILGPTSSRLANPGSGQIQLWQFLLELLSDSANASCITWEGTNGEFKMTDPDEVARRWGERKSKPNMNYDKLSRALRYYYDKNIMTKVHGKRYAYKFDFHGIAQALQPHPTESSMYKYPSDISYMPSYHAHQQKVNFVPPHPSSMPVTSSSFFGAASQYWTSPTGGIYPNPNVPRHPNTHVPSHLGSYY
As to conditions: protein: recombinant; tags: N-terminal GST; dsDNA, one strand shown. An outline of the steps: (§1)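 Human transcription factors were made in yeast as GST fusions, captured on glutathione beads and barcoded with DNA. With a tag-only sample included, the pool was incubated with 200 nmole of a random double-stranded 16-mer DNA library in Tris/NaCl/DTT/glycerol buffer at room temperature for 30 min, then crosslinked with 0.1% formaldehyde after washing, ligated by proximity, amplified and sequenced. For binding signal, each hexamer's read frequency for a factor is divided by its frequency for the tag-only sample.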

Another experiment concerns the target T2, ELK1 (Homo sapiens, UniProt P19419 1-428).
T2 sequence: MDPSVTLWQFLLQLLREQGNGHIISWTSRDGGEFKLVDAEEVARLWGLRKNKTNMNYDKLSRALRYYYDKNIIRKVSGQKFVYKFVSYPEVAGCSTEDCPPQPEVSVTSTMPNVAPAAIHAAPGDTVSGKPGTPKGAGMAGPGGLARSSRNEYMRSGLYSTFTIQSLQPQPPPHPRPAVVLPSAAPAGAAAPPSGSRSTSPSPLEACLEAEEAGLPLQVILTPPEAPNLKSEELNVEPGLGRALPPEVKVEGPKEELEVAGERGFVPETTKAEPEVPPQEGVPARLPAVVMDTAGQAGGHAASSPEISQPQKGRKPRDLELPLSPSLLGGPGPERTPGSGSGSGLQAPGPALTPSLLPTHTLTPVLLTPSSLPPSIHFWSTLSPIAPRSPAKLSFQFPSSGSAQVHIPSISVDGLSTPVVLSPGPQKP
To be noted: protein: recombinant; tags: N-terminal GST; dsDNA, one strand shown. In a few lines:
as §1

For another experiment, the target named is T3, GABPA (Homo sapiens, UniProt Q06546 1-454).
T3 sequence: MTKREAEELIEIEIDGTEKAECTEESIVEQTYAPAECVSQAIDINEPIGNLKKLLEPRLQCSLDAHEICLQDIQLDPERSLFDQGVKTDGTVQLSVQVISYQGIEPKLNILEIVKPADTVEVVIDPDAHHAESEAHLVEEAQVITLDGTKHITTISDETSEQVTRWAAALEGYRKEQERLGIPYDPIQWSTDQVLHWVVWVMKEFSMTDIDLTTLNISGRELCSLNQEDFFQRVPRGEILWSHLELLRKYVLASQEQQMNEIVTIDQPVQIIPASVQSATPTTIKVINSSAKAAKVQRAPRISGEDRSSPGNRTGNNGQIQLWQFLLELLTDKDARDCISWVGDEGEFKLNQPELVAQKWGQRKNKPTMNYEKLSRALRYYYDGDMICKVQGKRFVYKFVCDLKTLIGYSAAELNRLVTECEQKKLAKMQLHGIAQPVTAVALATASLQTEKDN
To be noted: protein: recombinant; tags: N-terminal GST; dsDNA, one strand shown. An outline of the steps: as §1

The target in the next experiment is T4, ERG (Homo sapiens, UniProt P11308 1-479).
T4 sequence: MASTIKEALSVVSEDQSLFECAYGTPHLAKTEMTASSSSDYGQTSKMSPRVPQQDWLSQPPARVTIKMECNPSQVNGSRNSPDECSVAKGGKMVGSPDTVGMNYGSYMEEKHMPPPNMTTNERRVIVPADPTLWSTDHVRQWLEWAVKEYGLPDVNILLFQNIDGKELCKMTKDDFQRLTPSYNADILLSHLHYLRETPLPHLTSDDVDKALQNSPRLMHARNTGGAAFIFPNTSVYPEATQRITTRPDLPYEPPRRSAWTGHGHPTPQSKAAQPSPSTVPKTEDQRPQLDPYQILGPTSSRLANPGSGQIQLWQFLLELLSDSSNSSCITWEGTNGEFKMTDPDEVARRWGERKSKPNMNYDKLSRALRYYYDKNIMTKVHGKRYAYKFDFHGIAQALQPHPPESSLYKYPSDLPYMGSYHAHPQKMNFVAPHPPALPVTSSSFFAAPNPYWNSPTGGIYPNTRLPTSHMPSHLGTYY
To be noted: protein: recombinant; tags: N-terminal GST; dsDNA, one strand shown. In a few lines: as §1

In another experiment the target is ELF1 (Homo sapiens, UniProt P32519 1-619). To be noted: protein: recombinant; tags: N-terminal GST; dsDNA, one strand shown. An outline of the steps: as §1
Chain of ELF1 (P32519 whole entry): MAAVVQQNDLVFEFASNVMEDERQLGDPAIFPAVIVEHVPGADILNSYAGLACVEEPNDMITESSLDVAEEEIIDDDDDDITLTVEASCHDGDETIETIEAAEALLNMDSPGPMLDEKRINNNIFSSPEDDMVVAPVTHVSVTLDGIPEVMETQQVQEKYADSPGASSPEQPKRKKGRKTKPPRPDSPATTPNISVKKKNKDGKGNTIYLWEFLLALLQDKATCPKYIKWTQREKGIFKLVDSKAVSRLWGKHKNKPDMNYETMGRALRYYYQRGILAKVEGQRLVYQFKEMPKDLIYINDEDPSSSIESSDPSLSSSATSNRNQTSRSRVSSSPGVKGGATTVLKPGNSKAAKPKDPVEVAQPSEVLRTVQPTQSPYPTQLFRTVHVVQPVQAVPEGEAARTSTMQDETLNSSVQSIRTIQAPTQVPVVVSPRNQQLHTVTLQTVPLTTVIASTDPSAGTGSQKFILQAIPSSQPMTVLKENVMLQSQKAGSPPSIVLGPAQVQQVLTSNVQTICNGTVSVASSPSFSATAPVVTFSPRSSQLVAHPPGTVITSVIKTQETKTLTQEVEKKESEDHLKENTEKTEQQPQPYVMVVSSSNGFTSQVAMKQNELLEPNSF
The next experiment deals with T5, EHF (Homo sapiens, UniProt Q9NZC4 1-300).
T5 sequence: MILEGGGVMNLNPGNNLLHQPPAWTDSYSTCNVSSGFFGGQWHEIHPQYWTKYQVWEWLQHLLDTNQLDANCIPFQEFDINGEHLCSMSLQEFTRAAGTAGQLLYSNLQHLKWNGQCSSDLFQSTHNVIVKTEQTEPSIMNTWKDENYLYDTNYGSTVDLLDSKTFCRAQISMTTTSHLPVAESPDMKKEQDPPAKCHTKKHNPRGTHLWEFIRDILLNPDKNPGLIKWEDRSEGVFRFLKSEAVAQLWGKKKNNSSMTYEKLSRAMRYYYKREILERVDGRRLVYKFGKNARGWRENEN
As to conditions: protein: recombinant; tags: N-terminal GST; dsDNA, one strand shown. In a few lines: as §1

The target of another experiment is SPI1 (Homo sapiens, UniProt P17947 1-270). As to conditions: protein: recombinant; tags: N-terminal GST; dsDNA, one strand shown. An outline of the steps: as §1
Another experiment has as its target SPIB (Homo sapiens, UniProt Q01892 1-262). As to conditions: protein: recombinant; tags: N-terminal GST; dsDNA, one strand shown. In a few lines:
as §1

The target in another experiment is T6, ELK3 (Homo sapiens, UniProt P41970 1-407).
T6 sequence: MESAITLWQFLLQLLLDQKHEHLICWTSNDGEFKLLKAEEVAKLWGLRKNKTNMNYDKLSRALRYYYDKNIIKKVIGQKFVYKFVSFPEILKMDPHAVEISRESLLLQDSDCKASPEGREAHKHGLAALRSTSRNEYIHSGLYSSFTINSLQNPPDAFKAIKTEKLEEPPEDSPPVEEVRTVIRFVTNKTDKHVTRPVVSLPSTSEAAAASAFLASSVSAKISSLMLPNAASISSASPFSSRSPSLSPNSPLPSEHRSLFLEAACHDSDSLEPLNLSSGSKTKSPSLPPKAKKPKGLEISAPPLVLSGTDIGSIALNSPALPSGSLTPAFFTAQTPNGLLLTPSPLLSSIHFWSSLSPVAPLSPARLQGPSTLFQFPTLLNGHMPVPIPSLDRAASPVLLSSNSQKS
As to conditions: protein: recombinant; tags: N-terminal GST; dsDNA, one strand shown. An outline of the steps:
as §1

For the next experiment, the target named is T7, FEV (Homo sapiens, UniProt Q99581 1-238).
T7 sequence: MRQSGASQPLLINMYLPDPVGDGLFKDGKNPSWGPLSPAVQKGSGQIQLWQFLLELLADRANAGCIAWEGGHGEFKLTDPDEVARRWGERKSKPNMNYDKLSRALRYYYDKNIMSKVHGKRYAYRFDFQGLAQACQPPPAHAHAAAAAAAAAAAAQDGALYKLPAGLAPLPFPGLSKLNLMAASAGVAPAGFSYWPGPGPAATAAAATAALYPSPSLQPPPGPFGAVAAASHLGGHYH
As to conditions: protein: recombinant; tags: N-terminal GST; dsDNA, one strand shown. An outline of the steps:
as §1

Another experiment addresses ETV5 (Homo sapiens, UniProt P41161 1-510). To be noted: protein: recombinant; tags: N-terminal GST; dsDNA, one strand shown. In a few lines:
as §1

For a further experiment, the target named is HSF1 (Homo sapiens, UniProt Q00613 1-529). As to conditions: protein: recombinant; tags: N-terminal GST; chain copies: 3; dsDNA, one strand shown. In a few lines: as §1
Chain of HSF1 (Q00613 whole entry): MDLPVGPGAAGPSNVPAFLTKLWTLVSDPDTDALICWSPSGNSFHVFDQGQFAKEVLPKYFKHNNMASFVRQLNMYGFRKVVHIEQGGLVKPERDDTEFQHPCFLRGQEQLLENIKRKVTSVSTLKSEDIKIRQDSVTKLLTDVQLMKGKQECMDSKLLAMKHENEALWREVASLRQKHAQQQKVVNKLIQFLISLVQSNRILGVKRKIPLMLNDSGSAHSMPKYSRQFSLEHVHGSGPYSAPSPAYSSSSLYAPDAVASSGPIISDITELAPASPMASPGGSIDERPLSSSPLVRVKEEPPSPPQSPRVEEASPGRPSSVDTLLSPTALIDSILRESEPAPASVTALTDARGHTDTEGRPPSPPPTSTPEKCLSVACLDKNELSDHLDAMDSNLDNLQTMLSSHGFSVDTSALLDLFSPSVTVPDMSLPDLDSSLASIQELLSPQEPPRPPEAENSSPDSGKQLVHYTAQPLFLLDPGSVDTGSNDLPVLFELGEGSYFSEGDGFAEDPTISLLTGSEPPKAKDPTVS
The next experiment deals with T8, SPIC (Homo sapiens, UniProt Q8N5J4 1-248).
T8 sequence: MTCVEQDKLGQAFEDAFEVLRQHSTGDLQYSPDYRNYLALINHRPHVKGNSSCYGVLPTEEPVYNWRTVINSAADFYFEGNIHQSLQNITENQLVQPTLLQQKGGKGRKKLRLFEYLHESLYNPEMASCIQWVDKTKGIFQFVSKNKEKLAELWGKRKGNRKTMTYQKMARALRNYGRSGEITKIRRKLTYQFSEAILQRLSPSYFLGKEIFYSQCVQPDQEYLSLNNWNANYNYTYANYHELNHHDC
As to conditions: protein: recombinant; tags: N-terminal GST; dsDNA, one strand shown. In a few lines: as §1

The next experiment concerns the target ELF4 (Homo sapiens, UniProt Q99607 1-663). As to conditions: protein: recombinant; tags: N-terminal GST; dsDNA, one strand shown. An outline of the steps: as §1
The target in another experiment is T9, ELK4 (Homo sapiens, UniProt P28324-2 1-405).
T9 sequence: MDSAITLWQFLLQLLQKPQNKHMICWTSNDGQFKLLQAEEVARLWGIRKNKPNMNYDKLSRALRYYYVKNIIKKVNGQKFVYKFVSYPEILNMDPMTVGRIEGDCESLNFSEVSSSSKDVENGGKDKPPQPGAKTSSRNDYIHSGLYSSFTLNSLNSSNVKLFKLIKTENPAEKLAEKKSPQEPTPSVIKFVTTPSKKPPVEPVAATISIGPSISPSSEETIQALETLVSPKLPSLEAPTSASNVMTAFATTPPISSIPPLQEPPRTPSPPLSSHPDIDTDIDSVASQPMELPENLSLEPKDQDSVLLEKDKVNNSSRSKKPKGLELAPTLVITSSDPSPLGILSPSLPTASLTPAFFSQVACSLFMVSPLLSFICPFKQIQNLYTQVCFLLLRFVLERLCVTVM
To be noted: protein: recombinant; tags: N-terminal GST; dsDNA, one strand shown. In a few lines:
as §1

Another experiment concerns the target T10, ETV2 (Homo sapiens, UniProt O00321 1-342).
T10 sequence: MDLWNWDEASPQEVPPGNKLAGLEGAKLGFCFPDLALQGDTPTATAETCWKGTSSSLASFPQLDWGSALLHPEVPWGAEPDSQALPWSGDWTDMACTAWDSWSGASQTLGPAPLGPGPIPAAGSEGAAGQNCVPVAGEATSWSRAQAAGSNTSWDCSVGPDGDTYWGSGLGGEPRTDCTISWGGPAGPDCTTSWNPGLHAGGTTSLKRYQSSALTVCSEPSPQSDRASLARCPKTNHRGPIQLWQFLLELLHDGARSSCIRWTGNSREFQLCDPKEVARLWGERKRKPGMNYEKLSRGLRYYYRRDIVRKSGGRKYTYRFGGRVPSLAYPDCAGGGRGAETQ
As to conditions: protein: recombinant; tags: N-terminal GST; dsDNA, one strand shown. An outline of the steps:
as §1

The next experiment concerns the target T11, ELF3 (Homo sapiens, UniProt P78545 1-371).
T11 sequence: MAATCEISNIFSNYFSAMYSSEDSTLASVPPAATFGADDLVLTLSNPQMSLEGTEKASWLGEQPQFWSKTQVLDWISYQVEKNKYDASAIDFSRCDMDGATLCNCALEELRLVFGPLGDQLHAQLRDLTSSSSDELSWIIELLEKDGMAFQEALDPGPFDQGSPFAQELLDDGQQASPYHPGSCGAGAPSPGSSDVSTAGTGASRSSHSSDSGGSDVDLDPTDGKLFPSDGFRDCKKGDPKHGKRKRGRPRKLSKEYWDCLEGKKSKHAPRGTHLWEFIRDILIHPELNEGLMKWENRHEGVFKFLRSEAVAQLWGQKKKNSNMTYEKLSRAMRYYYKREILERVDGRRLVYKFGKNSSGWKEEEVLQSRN
To be noted: protein: recombinant; tags: N-terminal GST; dsDNA, one strand shown. An outline of the steps:
as §1

For a further experiment, the target named is ETV1 (Homo sapiens, UniProt P50549 1-477). As to conditions: protein: recombinant; tags: N-terminal GST; dsDNA, one strand shown. An outline of the steps:
as §1

Chain of SPIB (Q01892 whole entry): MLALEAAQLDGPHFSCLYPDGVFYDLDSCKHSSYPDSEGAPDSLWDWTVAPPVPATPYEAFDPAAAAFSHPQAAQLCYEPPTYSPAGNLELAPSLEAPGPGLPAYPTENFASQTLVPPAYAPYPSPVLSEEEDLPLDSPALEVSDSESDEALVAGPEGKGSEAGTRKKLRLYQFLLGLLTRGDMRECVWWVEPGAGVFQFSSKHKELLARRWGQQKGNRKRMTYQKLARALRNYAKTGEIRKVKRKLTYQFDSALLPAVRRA
Chain of ETV1 (P50549 whole entry): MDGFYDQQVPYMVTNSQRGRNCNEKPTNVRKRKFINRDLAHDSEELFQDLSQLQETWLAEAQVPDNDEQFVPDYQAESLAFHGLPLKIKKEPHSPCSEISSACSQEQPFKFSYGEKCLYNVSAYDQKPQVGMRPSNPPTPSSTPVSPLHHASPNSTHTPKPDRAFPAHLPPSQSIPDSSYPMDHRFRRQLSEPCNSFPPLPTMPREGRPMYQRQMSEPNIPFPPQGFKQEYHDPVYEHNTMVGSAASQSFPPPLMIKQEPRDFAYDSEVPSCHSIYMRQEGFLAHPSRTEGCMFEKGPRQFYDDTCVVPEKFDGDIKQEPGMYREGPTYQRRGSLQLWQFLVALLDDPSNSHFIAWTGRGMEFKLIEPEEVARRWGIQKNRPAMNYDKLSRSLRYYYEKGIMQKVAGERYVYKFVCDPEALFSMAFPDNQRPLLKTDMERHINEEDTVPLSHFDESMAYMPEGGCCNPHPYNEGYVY
Chain of ELF4 (Q99607 whole entry): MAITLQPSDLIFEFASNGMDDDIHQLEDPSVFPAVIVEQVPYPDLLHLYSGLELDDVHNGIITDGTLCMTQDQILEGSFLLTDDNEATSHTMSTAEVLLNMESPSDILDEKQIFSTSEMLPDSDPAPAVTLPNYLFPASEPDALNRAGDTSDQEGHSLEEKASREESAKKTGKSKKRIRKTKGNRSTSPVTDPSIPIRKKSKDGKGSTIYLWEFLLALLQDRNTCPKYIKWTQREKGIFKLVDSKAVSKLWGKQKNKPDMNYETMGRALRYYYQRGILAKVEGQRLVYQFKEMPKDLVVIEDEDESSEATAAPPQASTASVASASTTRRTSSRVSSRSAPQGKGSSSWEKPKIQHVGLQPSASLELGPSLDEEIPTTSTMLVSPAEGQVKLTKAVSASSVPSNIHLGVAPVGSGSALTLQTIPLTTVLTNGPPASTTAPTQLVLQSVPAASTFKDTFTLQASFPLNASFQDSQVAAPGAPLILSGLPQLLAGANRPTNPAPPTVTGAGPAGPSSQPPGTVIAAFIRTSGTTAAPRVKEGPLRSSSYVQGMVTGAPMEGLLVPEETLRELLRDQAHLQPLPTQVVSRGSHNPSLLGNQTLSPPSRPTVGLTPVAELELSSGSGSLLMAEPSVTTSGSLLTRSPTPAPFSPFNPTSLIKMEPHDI
Chain of ETV5 (P41161 whole entry): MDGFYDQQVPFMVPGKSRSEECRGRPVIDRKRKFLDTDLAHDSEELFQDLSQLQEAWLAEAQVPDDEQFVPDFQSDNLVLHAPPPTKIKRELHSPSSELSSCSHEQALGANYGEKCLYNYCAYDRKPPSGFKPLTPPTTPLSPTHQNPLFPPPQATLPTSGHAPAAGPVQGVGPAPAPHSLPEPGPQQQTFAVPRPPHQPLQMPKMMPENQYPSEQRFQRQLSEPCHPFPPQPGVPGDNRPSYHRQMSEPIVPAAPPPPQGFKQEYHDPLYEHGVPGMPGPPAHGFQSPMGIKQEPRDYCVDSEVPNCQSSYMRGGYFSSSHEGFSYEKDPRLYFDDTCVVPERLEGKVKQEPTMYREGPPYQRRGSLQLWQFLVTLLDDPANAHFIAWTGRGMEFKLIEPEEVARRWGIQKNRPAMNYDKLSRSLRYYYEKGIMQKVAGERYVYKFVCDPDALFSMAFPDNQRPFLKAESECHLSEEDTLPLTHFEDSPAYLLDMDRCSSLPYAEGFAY

For GAACAC, the binding signal with FLI1 was 1.25 fold enrichment (6-mer frequency, TF over GST control); with ELK1, 1.19 fold enrichment (6-mer frequency, TF over GST control); with GABPA, 1.13 fold enrichment (6-mer frequency, TF over GST control); in the experiment with ERG, 1.17 fold enrichment (6-mer frequency, TF over GST control); in the experiment with ELF1, 1.19 fold enrichment (6-mer frequency, TF over GST control); in the experiment with EHF it was 1.12 fold enrichment (6-mer frequency, TF over GST control). For the same sequence, the binding signal with SPI1 was 1.16 fold enrichment (6-mer frequency, TF over GST control); in the experiment with SPIB it was 1.2 fold enrichment (6-mer frequency, TF over GST control); with ELK3 it was 1.08 fold enrichment (6-mer frequency, TF over GST control); in the experiment with FEV, 1.08 fold enrichment (6-mer frequency, TF over GST control); in the experiment with ETV5, 1.08 fold enrichment (6-mer frequency, TF over GST control); with HSF1, 1.21 fold enrichment (6-mer frequency, TF over GST control). For the same sequence, the binding signal was 1.18 fold enrichment (6-mer frequency, TF over GST control) in the experiment with SPIC; 1.13 fold enrichment (6-mer frequency, TF over GST control) with ELF4; 1.17 fold enrichment (6-mer frequency, TF over GST control) with ELK4; 1.33 fold enrichment (6-mer frequency, TF over GST control) with ETV2; 1.13 fold enrichment (6-mer frequency, TF over GST control) with ELF3; 1.18 fold enrichment (6-mer frequency, TF over GST control) in the experiment with ETV1.
